Screening data from PubChem.
POLB inh = qHTS Assay for Inhibitors of DNA Polymerase Beta. Pol beta primer extension/strand displacement, fluorescence kinetic. P06746. 1.3% of 340,000 active. Potency, µM (doses to about 114 µM), for inactives: at the highest dose activity change, negative = inhibition, most hits filed as inhibitors. AID 485314, 2010; further: on the % scale 0 is the no-effect control and ±100 the full control effect
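Preincubation: enzyme (10 nM) with compound, 15 min, RT. Reaction: substrate added to 50 nM final. Reads: 0 and 10 min. Analysis: normalized, Hill fit.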
POLH inh = qHTS for Inhibitors of Polymerase Eta | recombinant Pol eta, fluorescent DNA replication assay | AID 588591, 2011 | 1.2% of 390,000 active | DNA polymerase eta (Homo sapiens), Q9Y253 | Potency, µM (top dose mostly 114 µM), for the others: top-dose activity change, negative = inhibition, hits mostly inhibitors; further: on the % scale 0 is the no-effect control and ±100 the full control effect
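Pol eta (10 nM) was preincubated with compounds for 15 min at room temperature, after which fluorescent replication substrate (50 nM final) was added to start the reaction. Fluorescence was read kinetically at 0 and 10 min.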
POLI inh = qHTS for Inhibitors of Polymerase Iota. DNA polymerase iota (Homo sapiens), Q9UNA4. Pol iota fluorescent replication assay, 10 min. Potency, µM (highest dose often 115 µM), for the others: at the top dose activity, negative = inhibition, usual class: inhibitors. 1% of 390,000 active
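Fluorescent replication assay read twice, at 0 min and 10 min after adding 50 nM (final) substrate. Enzyme (10 nM) and compounds were first incubated 15 min at room temperature; enzyme-free buffer wells were negative controls.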
FEN1 inh = qHTS Assay for the Inhibitors of Human Flap endonuclease 1 (FEN1); P39748; Recombinant FEN1 flap cleavage, fluorescence, 15 min; Potency, µM (highest dose often 114 µM), for inactives: top-dose activity change, negative = inhibition, usual class: inhibitors; 0.35% of 390,000 active; AID 588795, 2011; further: on the % scale 0 is the no-effect control and ±100 the full control effect; nearly all actives have a fitted effect of over 65% in size
Target sequence (P39748 whole entry, looked up): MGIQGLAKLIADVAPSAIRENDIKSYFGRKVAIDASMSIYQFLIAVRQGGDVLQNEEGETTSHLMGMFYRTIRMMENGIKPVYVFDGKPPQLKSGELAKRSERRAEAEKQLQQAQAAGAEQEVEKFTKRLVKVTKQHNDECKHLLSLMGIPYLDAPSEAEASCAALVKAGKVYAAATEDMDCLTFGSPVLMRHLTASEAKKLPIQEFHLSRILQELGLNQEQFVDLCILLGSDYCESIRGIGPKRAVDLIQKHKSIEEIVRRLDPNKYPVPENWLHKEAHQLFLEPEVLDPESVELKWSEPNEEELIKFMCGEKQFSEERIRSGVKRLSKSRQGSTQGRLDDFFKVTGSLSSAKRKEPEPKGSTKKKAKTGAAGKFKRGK
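Enzyme 10 nM, 15 min RT preincubation with compound; start with substrate 50 nM final; reads at 0 and 15 min; qHTS titration, four-parameter Hill fit.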
WRN inhibitor = qHTS for Inhibitors of WRN Helicase; Bifunctional 3'-5' exonuclease/ATP-dependent helicase WRN (Homo sapiens), Q14191; Potency, µM (highest dose often 114 µM), for the others: at the highest dose activity change, negative = inhibition, hits mostly inhibitors; 0.46% of 360,000 active; WRN helicase unwinding, fluorescent forked duplex, kinetic; further: on the % scale 0 is the no-effect control and ±100 the full control effect; nearly all actives have a fitted effect of over 55% in size
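Kinetic fluorescence helicase assay: unwinding of a quenched forked DNA duplex (100 nM final) with 2 mM ATP final raises red fluorescence (525/598 nm). Compounds sat 15 min at room temperature with 20 nM WRN beforehand.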
POLK inh = qHTS for Inhibitors of Polymerase Kappa | purified Pol kappa, fluorescent DNA synthesis assay, 10 min | Potency, µM (highest dose often 107 µM), for the others: at the top dose activity, negative = inhibition, actives largely listed as inhibitors | 0.53% of 400,000 active | AID 588579, 2011; further: on the % scale 0 is the no-effect control and ±100 the full control effect
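10 nM Pol kappa was preincubated with compounds for 15 min at room temperature. Reaction started with 50 nM (final) substrate. Fluorescence read kinetically at 0 and 10 min.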
TbPGK inh = qHTS for inhibitors of Phosphogylcerate Kinase: Hit Validation Screen; shares compounds with POLK inh; TbPGK coupled GAPDH assay, Kinase-Glo luminescence; Potency, µM (top dose mostly 57.5 µM), for the others: top-dose activity change, negative = inhibition, most hits filed as inhibitors; 79% of 500 active; AID 686980, 2013; further: on the % scale 0 is the no-effect control and ±100 the full control effect; nearly all actives have a fitted effect of over 65% in size
Pol iota confirm = qHTS for Inhibitors of Polymerase Iota: Confirmatory Assay for Cherry-picked Compounds; shares compounds with POLK inh; Pol iota primer extension, TAMRA/BHQ fluorescence; Potency, µM, most hits filed as inhibitors; 77% of 1,500 active
Starred values were filed as active, the others as inactive; ? = inconclusive; · = no result shown; [ ] = dose if it differs, or a comment. In the library only some 2.4% were active in any assay of this set; here they are far more common. The call rests on the fitted dose curve; in most records, active means well fitted curve in the direction sought with a large enough effect; inconclusive means small, poorly fitted or top-dose-only effect, or another doubt; inactive means no such curve, though single readings can be large; an effect the other way counts as inactive or inconclusive. Potency means the concentration at half of the fitted maximal effect.

SMILES | POLB inh | POLH inh | POLI inh | FEN1 inh | WRN inhibitor | POLK inh | TbPGK inh | others
CN(CC(=O)Nc1ccc(Cl)cc1)C(=O)c1cccc(S(=O)(=O)NCc2ccccc2)c1 | -7% | -9% | -1% | -3% | -24% | -29% | ·
O=C(c1ccccc1)c1ccc(O)c(O)c1O | · | 8.9µM* | 28µM* | ? | 28µM* | 22µM* | 5.8µM*
Cc1ccc(S(=O)(=O)NCc2ccc(C(=O)NCCc3ccc(S(N)(=O)=O)cc3)cc2)cc1 | ? | ? | 32µM* | -2% | -3%[11.6 µM] | -13% | · | Pol iota confirm=?
C(=C\c1nnc2c3ccccc3ncn12)/c1ccccc1 | -2% | -14% | -4% | 0% | -1% | -7% | ·
CSCC[C@H](NC(=O)[C@H](Cc1ccccc1)NC[C@@H](NC[C@@H](N)CS)C(C)C)C(=O)O | · | · | · | · | · | 11%[60.1 µM] | ·
Cc1ccc(-n2c(SCC(=O)NCc3ccco3)nc3sc(C)c(C)c3c2=O)cc1 | 1% | 2% | -5% | 0% | -2%[57.1 µM] | -21% | ·
Cn1c(C(=O)NC2CCCCC2)cc2sccc21 | 18% | -8% | 18% | -7% | 8% | 3% | ?
COc1ccccc1CNc1ncnc2ccc(-c3ccc(N(C)C)cc3)cc12 | · | · | · | · | · | -12%[60.1 µM] | ·
O=Cc1cn(-c2ccccc2)nc1-c1cc2cc(O)ccc2oc1=O | 56µM* | ? | 22µM* | -7% | ? | ? | · | Pol iota confirm=?
COc1ncc2nc(-c3ccccc3)c(=O)n(CCC#N)c2n1 | · | · | · | · | · | -5%[60.1 µM] | ·
COc1ccc(C(=O)COC(=O)C2CC3CCCC(C2)C3=O)cc1Br (stereo not drawn) | · | -11% | 22% | -2% | 5% | 1% | ·
CCC(C)[C@H]1CNCCN1CCc1cccc2ccccc12 (stereo partly drawn) | · | 8% | ? | -2% | -5% | -29% | ?
CCc1nnc(NC(=O)C2Cc3ccccc3CN2S(=O)(=O)c2cccs2)s1 (stereo not drawn) | -14% | ? | ? | 6% | -31% | ? | ·
O=C(O)c1ccc(-n2cccc2/C=C2\SC(=O)N(Cc3ccc(Cl)c(Cl)c3)C2=O)cc1 | · | · | · | · | · | · | · | Pol iota confirm=67*
Cn1c(SCC(=O)c2ccc3c(c2)Cc2ccccc2-3)nnc1-c1ccccc1 | ? | 8.9µM* | ? | -6% | ? | -6% | · | Pol iota confirm=42*
COc1cccc2c(C)nc(Nc3nc(CSc4nnc(C)s4)cc(=O)[nH]3)nc12 | -1% | -5% | ? | 50µM* | -7%[57.1 µM] | -8% | · | Pol iota confirm=?
COC(=O)[C@@]12C[C@@H](CC(=O)NCC3CCCCC3)C(=O)N(Cc3cccc4ccccc34)C1=CCC(C)(C)C2 | · | · | · | · | 8% | · | ·
CC(=O)c1cccc(NC(=O)c2oc3c(c2C)-c2nn(Cc4ccc(Cl)cc4)cc2CC3)c1 | 3% | -10% | -1% | 12% | · | -4% | ·
Nc1c(C(=O)Nc2ccc(C(F)(F)F)cc2)sc2nc(-c3cccs3)ccc12 | ? | -10% | -6% | -6% | · | -31% | ·
BrC(=C\c1ccccc1)/C=N/Nc1ccc2nncn2n1 | ? | 50µM* | ? | ? | -13%[11.6 µM] | -23% | · | Pol iota confirm=34*
COc1ccc(NC(=O)COC(=O)CC2Sc3ccccc3NC2=O)cc1 (stereo not drawn) | · | 2% | 55% | -5% | -3% | -15% | ·
CCCc1nc2sc3ccccc3c(=O)c2c(=O)n1Cc1ccccc1 | · | -21% | 29% | 10% | -2% | 5% | ·
COc1ccc(CNCc2ccccc2)cc1COc1ccc(NC(C)=O)cc1 | · | · | -12% | -23% | · | -6% | ·
Cc1occc1C(=O)N1CCN(c2ccc(Cl)cc2)CC1 | 29% | -19% | 134% | -1% | -4% | -14% | ·
CCOc1cccc(NC(=O)/C(C#N)=C/c2cccnc2)c1 | 2% | -7% | -16% | -16% | -6% | -7% | ·
SMILES | POLB inh | POLH inh | POLI inh | FEN1 inh | WRN inhibitor | POLK inh | TbPGK inh | others
NC(C(=O)O)[C@H](O)C(=O)O (stereo partly drawn) | · | · | · | · | · | 5%[19.4 µM] | ·
COc1ccc(-n2cccc2/C=C2\C(=N)N3N=C(c4ccco4)SC3=NC2=O)cc1 | 5.6µM* | 8.9µM* | ? | ? | ? | 22µM* | 3.7µM*
COc1ccc(Cn2c(-c3ccccc3)nc3c(c(=O)c4ccccc4n3C)c2=O)cc1 | -1% | ? | 5% | 6% | ? | -1% | · | Pol iota confirm=42*
COc1ccc(C(=O)NNC(=O)c2ccccn2)cc1 | -2% | -6% | 22% | -3% | 4% | 13% | 5.2µM*
CCOC(=O)N1CCC(NC(=O)c2cnn(-c3cccc(F)c3)c2-n2cccc2)CC1 | 19% | -14% | 16% | -5% | · | 24% | ·
Cc1ccc(S(=O)(=O)c2cnc(SCC(=O)Nc3cc(C)cc(C)c3)nc2N)cc1 | 1% | -18% | -8% | -3% | · | -17% | ·
O=C(CN1C(=O)C2CCCCN2c2ccc(C(=O)N3CCCC3)cc21)NCc1cccc(Cl)c1 (stereo not drawn) | -2% | ? | 24% | 3% | · | -10%[60.1 µM] | ·
O=C1C(=O)N(C2CCN(C(=O)c3cccc(Cl)c3)CC2)CCN1Cc1ccc(F)cc1 | 15% | -13% | 28% | 3% | · | -3% | ·
Cc1ccc(NC(=O)CN2C(=O)S/C(=C\c3ccc(-c4cccc(C(=O)O)c4C)o3)C2=O)cc1C | 10µM* | 8.9µM* | 10µM* | 50µM* | ? | 89µM* | 4.1µM*
Cc1csc2c(=O)sc(NC(=O)c3cccs3)nc12 | ? | ? | ? | ? | ? | 6% | 26µM*
COCCn1c(C)cc(C2=NNC(=NC3CC3)SC2)c1C | 6% | -18% | 206% | 5% | 4% | -2% | 16µM*
